From PubChem
Sa ugtP lethal = growth inhibition of ugtP-null S. aureus, primary screen, RN4220 ugtP deletion, OD600; 16 h; growth inhibition, % (no concentration beside the values); actives 0.54% (n = 330,000); AID 1259309, 2017; in the data active = growth inhibition above about 68%
BJeLR viability = MLPCN primary cell-based screen for lethality selective to Ras in HRASV12 cells; actives 0.17% (n = 300,000); BJeLR (HRASV12) viability, CellTiter-Glo ATP luminescence, 48 h; inhibition, % (test concentration not listed); in the data active = inhibition above about 50%
Sa RN4220 lethal = growth inhibition of S. aureus RN4220, primary screen, OD600; 16 h; inhibition, % (no concentration beside the values); actives 0.33% (n = 330,000); AID 1259311, 2017; in the data active = inhibition above about 85%
PrPC TRFRET = inhibitors of human cell surface prion protein PrPC, primary screen, cell-based, TR-FRET; Major prion protein (Homo sapiens), P04156; TR-FRET read-out; inhibition, % at 13.8 µM; actives 0.43% (n = 370,000); in the data active = inhibition above about 24%
PrPC TRFRET cf = confirmation of inhibitors of cell surface human prion protein, confirmation, cell-based, TR-FRET; inhibition, % at 13.8 µM; shares compounds with PrPC TRFRET; cell surface PrPC level; actives 65% (n = 1,500); AID 743200, 2013; in the data active = inhibition above about 25%
LD9 cytotox = cytotoxicity in LD9 cells, cytotoxicity control for cell surface PrPc inhibitor project, cell-based, luminescence, high throughput; shares compounds with PrPC TRFRET; luminescence viability; inhibition, % at 13.8 µM; actives 29% (n = 1,500); in the data active = inhibition above about 9.5%
Large screens that a line does not name were inactive (follow-up assays come after a bar, where shown). Shown are actives, neighbours in structure and some others; about 0.95% of the full set was active somewhere.

COc1ccc2[nH]c(C(=O)Nc3ccc(C)c(F)c3)cc2c1	PrPC TRFRET 39.3 | PrPC TRFRET cf 99.0 | LD9 cytotox inactive
O=C(N/N=C/c1ccc(O)cc1O)c1ccc(NC(=O)C2CCCCC2)cc1	PrPC TRFRET 34.2 (no result: Sa ugtP lethal, Sa RN4220 lethal) | PrPC TRFRET cf 36.8 | LD9 cytotox inactive
CC(CC(c1ccccc1)c1c(O)c2ccccc2oc1=O)=NNc1ccc([N+](=O)[O-])cc1[N+](=O)[O-] (configuration not stated)	none (no result: BJeLR viability, PrPC TRFRET)
CCC(C)n1ncn(-c2ccc(N3CCN(c4ccc(OCC5COC(Cn6cncn6)(c6ccc(Cl)cc6Cl)O5)cc4)CC3)cc2)c1=O (configuration not stated)	none
O=C(NCc1cccc(Cl)c1)c1cc(COc2ccc3ncccc3c2)on1	PrPC TRFRET 24.6 | PrPC TRFRET cf 25.8 | LD9 cytotox 15.0
CCOC(=O)C1=C(c2ccccc2)NC(=O)NC1c1ccc(O)c(Cl)c1 (configuration not stated)	PrPC TRFRET 36 (no result: Sa ugtP lethal, Sa RN4220 lethal) | PrPC TRFRET cf 49 | LD9 cytotox 52
Cc1nc(NN=Cc2ccc(Br)cc2)cc(N2CCOCC2)n1	none (no result: BJeLR viability, PrPC TRFRET)
Cc1cccc(C(O)c2ncc(-c3ccc(C(F)(F)F)cc3)[nH]2)c1C (configuration not stated)	PrPC TRFRET 26 (no result: Sa ugtP lethal, BJeLR viability, Sa RN4220 lethal) | PrPC TRFRET cf inactive | LD9 cytotox inactive
CCOc1ccc(-n2nc3c(SCCN4CCCC4)nnc(C)c3c2C)cc1	PrPC TRFRET 55 | PrPC TRFRET cf 74 | LD9 cytotox inactive
COc1ccc2[nH]c3c(C)c4ccncc4c(C)c3c2c1	Sa ugtP lethal 96.0, BJeLR viability 101.4, Sa RN4220 lethal 98.4, PrPC TRFRET 34.1 | PrPC TRFRET cf 33.7 | LD9 cytotox 41.7
COc1ccc2ccccc2c1C=NNc1cccc(C(=O)O)c1	none (no result: BJeLR viability, PrPC TRFRET)
Cc1cc2cc(CNC(=O)C3CCCC3)ccc2n1C	PrPC TRFRET 44 | PrPC TRFRET cf inactive | LD9 cytotox inactive
CCOC(=O)c1c2ccc(OCC(=O)NN=Cc3ccc(C)cc3)cc2n2ccccc12	none (no result: BJeLR viability, PrPC TRFRET)
NC1=C(Cl)C(=O)c2ccccc2C1=O	none (no result: Sa ugtP lethal, BJeLR viability, Sa RN4220 lethal)
CC(=NNC(=O)c1nonc1N)c1cccs1	none (no result: BJeLR viability, PrPC TRFRET)
CC[C@H](CO)Nc1nc(Nc2cccc(Cl)c2)c2ncn(C(C)C)c2n1	PrPC TRFRET 24.7 (no result: Sa ugtP lethal, Sa RN4220 lethal) | PrPC TRFRET cf inactive | LD9 cytotox 11.3
CCn1c(COc2ccc(Cl)cc2)nnc1SCC(=O)Nc1ccc(Oc2ccccc2)cc1	none (no result: Sa ugtP lethal, BJeLR viability, Sa RN4220 lethal)
O=C(CSc1ccccn1)NN=C/C=C/c1ccccc1	none (no result: BJeLR viability, PrPC TRFRET)
CCc1ccc(-c2nc3ccc(Br)cc3c(C(=O)O)c2C)s1	PrPC TRFRET 47.8 | PrPC TRFRET cf 83.7 | LD9 cytotox inactive
Cc1ccccc1C=NNC(=O)c1csnn1	none (no result: BJeLR viability, PrPC TRFRET)
C=CCNC(=O)ON=Cc1csc([N+](=O)[O-])c1	none (no result: BJeLR viability, PrPC TRFRET)
CCC(Sc1ncnc2sc(C)c(C)c12)C(=O)OC (configuration not stated)	PrPC TRFRET 79.7 | PrPC TRFRET cf 106.2 | LD9 cytotox inactive
CCOC(=O)C1=C(c2ccccc2)NC(=O)NC1c1ccc(O)c(OCC)c1 (configuration not stated)	none
O=C(NCc1ccco1)c1ccccc1NS(=O)(=O)c1ccc(Cl)s1	none
O=Cc1s/c(=N\S(=O)(=O)c2ccccc2)n(CCCCl)c1Cl	PrPC TRFRET 75.8 (no result: Sa ugtP lethal, Sa RN4220 lethal) | PrPC TRFRET cf 95.5 | LD9 cytotox 89.7
COc1ccc2[nH]c(C(=O)N/N=C/c3ccc(O)cc3O)cc2c1	PrPC TRFRET 31.7 (no result: Sa ugtP lethal, Sa RN4220 lethal) | PrPC TRFRET cf 40.3 | LD9 cytotox 18.9
Cc1cc(C2(c3ccc(O)c(C)c3)OC(=O)c3ccccc32)ccc1O	none (no result: Sa ugtP lethal, Sa RN4220 lethal)
CC(=O)Nc1ccc2[nH]c(C)c(CC=C(Cl)Cl)c(=O)c2c1	PrPC TRFRET 37 | PrPC TRFRET cf 54 | LD9 cytotox inactive
CCOC(=O)c1c(C)[nH]c(C(=O)C(C)OC(=O)c2cccc(OCc3c(C)noc3C)c2)c1C (configuration not stated)	PrPC TRFRET 38.3 | PrPC TRFRET cf 26.3 | LD9 cytotox inactive
Cc1cc(Oc2cccnc2)ccc1NC(=O)Cc1c[nH]c2ccccc12	none (no result: Sa ugtP lethal, BJeLR viability, Sa RN4220 lethal)
Cn1c(CNC(=O)C2CCCCC2)cc2cc(Cl)ccc21	PrPC TRFRET 31 | PrPC TRFRET cf 35 | LD9 cytotox inactive
NC(Cc1ccccc1)c1csc(NC(=O)Nc2ccccc2Oc2ccccc2)n1 (configuration not stated)	PrPC TRFRET 25.0 (no result: Sa ugtP lethal, BJeLR viability, Sa RN4220 lethal) | PrPC TRFRET cf 27.4 | LD9 cytotox inactive
CCN1C(=O)C2(C(C(=O)c3cc4ccccc4o3)=C(O)C(=O)N2CCCN2CCOCC2)c2ccccc21 (configuration not stated)	PrPC TRFRET 72 | PrPC TRFRET cf 99 | LD9 cytotox inactive
